# Source: PubChem BioAssay (NCI)
# Several values for one entry are separate records, joined by “and”; a condition that tells them apart may be missing. Identical values can stand only once. This is part of a sample that, as a whole, favours compounds with a hit. Of some 79,000 tested, about 15% had one in any assay. Unmarked numbers belong to inactive results. Activity calls are given as the source filed them. No stated cut-off is given here; in the data, active means growth inhibition above about 70%; inactive means the rest.
# Experiment: NCI Yeast Anticancer Drug Screen. Data for the mlh1 rad18 strain (AID 175)
# Settings: S. cerevisiae mlh1 rad18 strain growth inhibition; at 50.0 µM; stronger effect = higher value
# Summary of the method: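 Inhibition values reflect reduced growth of mutant yeast versus vehicle-treated controls following compound exposure; the mutations affect DNA damage repair.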
row,SMILES,growth inhibition
1,N#C[C@H](OC1OC(COC2OC(CO)C(O)C(O)C2O)C(O)C(O)C1O)c1ccccc1 (stereo partly specified),-28.1%
2,CCCCCCN1C(C)C1C(C)C (stereo unspecified),1.6%
3,CCCCCOP(=O)(OCCCCC)C(=O)Nc1ccc([N+](=O)[O-])cc1,10.9%
4,Cc1nnc2cc3ccccc3cn12,18.1%
5,C[N+](C)(C)CC1CCC(C[N+](C)(C)C)C1=NO (stereo unspecified),-15.5%
6,C[C@H]1CC(=O)C[C@@H]2CC[C@@H]3[C@H](CC[C@]4(C)C(OC(=O)c5cccc6c(=O)c7ccccc7[nH]c56)CC[C@@H]34)[C@]21C (stereo partly specified),40.9%
7,C=C(C)C1(CC)C(=O)NC(=O)N(C)C1=O (stereo unspecified),-7.95% and -13.1%
8,O=c1oc2ccccc2c(O)c1C(c1cnc2ccccc2c1)c1c(O)c2ccccc2oc1=O,47%
9,CNC(C)(C)Cc1ccc(Cl)cc1,-0.45%
10,O=P(OCCCCl)(OCCCCl)C(Cl)(Cl)Cl,2.15%
11,OC1(CN2CCCCC2)N=C(c2ccccc2)c2ccsc2-n2cccc21 (stereo unspecified),-3%
12,O=c1[nH]c2ccccc2c(=O)n1-c1ccccc1,-15.4%
13,CCCCCCCCCCCOP(=O)(OCC)OCC,99.7% (active)
14,Cc1ccc(NC(=O)C(Cl)(Cl)Cl)cc1Cl,14.8%
15,NC(Cc1ccc(Cl)cc1)P(=O)(O)O (stereo unspecified),-16.1%
16,c1ccc(-c2sc3cccc[n+]3c2-c2ccccc2)cc1,-3.35%
17,CC(=O)Oc1ccc([As](=O)(O)O)cc1,1.05%
18,CO[C](=[W])c1ccccc1.[C-]#[O+].[C-]#[O+].[C-]#[O+].[C-]#[O+].[C-]#[O+],-4.1%
19,CC(C)c1cccc(OC(=O)N(C)C=O)c1,-1.5%
20,Cc1cnc2ncn(Cc3c[nH]c(=O)[nH]c3=O)c(=O)c2c1,-11.5%
21,CCCCC(Br)C(=O)OCC (stereo unspecified),11.8%
